Assay results taken from the supplement of paper PMC11732987, “Enantioselective OTUD7B fragment discovery through chemoproteomics screening and high-throughput optimisation” (Communications Chemistry, 2025).

What was measured:
Assay in all cases: log2 ratio of Biotin-Ahx-Ub-VS probe labelling (fragment/DMSO); higher = less target engagement (more negative = stronger competition), active = hit call of the paper (q ≤ 0.05, log2 ratio ≤ -1)
Details in all cases: compound concentration: 200 uM; treatment time: 3 h
USP19 = target: T1, USP19 (UniProt O94966)
T1 sequence (whole entry): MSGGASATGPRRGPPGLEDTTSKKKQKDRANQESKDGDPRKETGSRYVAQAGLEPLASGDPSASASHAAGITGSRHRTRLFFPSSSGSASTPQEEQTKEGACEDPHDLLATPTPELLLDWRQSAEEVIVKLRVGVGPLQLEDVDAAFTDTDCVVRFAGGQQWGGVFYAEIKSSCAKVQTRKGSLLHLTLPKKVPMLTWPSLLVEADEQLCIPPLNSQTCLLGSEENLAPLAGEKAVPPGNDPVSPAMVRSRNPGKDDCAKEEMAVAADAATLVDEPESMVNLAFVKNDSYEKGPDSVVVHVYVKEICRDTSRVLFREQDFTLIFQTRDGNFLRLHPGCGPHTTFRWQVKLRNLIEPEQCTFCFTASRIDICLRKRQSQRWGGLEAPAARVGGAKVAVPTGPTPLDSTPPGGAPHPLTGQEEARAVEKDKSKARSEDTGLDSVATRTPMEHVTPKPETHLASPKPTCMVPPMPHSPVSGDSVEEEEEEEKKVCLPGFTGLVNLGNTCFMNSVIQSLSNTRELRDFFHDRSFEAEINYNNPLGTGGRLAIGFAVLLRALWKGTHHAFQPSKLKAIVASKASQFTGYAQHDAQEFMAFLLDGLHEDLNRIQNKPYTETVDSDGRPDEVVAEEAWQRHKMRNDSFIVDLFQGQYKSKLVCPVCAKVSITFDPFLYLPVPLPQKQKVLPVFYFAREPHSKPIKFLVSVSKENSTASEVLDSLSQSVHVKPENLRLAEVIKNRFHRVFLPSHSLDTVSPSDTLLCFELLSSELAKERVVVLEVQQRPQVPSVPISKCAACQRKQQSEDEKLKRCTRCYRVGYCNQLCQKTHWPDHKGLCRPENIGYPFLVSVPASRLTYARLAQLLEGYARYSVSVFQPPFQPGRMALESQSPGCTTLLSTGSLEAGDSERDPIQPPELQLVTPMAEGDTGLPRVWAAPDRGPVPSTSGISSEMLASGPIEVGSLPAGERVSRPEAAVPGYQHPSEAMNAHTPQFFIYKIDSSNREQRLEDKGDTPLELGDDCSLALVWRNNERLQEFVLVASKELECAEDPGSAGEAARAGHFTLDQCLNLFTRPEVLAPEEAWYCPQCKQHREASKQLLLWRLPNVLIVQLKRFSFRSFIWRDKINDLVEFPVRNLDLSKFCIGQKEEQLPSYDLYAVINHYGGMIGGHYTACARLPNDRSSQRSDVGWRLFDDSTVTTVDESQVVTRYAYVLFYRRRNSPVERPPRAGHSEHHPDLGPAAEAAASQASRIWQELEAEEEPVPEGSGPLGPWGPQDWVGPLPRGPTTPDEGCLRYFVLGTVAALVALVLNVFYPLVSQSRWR
Method in brief: (§1)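 Global-median-normalised Spectronaut label-free quantities were compared by unpaired t-test, and values are average log2 ratios of fragment over vehicle. Only proteins with ≥2 unique peptides were used. HEK293T lysate (495 µg per sample) was treated in triplicate with fragment at 200 µM or vehicle for 3 h and then with Biotin-Ahx-Ub-VS at 0.5 µM final for 1 h. Labelled DUBs were then NeutrAvidin-enriched, digested with LysC and trypsin, and run by diaPASEF LC-MS/MS.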

USP24 = USP24 (UniProt Q9UPU5)
Method in brief: as §1

USP25 = target: T2, USP25 (UniProt Q9UHP3)
T2 sequence (whole entry): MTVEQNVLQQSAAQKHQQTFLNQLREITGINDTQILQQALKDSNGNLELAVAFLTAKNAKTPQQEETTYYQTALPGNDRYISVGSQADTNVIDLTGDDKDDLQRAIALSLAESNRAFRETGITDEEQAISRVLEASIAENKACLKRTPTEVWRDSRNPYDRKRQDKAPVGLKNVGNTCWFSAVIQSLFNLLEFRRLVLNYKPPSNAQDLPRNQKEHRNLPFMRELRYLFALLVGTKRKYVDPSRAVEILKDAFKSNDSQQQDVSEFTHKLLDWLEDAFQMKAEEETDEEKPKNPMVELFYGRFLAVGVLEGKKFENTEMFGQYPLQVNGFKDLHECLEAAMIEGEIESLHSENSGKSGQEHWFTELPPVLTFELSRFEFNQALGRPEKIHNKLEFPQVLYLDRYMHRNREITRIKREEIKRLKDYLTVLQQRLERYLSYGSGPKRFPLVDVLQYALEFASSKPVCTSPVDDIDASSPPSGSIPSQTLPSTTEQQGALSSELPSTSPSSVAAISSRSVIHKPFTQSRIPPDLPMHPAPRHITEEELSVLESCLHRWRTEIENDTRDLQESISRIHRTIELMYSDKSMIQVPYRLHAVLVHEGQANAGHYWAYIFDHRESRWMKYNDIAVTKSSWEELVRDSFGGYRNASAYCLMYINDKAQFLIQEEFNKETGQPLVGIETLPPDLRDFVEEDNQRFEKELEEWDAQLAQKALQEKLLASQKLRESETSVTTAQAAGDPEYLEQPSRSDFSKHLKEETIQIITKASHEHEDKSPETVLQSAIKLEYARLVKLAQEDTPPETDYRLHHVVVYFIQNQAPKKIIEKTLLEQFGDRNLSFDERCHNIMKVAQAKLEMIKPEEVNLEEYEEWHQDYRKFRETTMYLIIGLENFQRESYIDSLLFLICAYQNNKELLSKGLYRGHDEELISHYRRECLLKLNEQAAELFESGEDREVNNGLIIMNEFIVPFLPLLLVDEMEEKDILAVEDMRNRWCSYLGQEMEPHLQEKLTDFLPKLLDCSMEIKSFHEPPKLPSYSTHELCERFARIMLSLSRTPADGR
Method in brief: as §1

USP28 = target: T3, USP28 (UniProt Q96RU2)
T3 sequence (whole entry): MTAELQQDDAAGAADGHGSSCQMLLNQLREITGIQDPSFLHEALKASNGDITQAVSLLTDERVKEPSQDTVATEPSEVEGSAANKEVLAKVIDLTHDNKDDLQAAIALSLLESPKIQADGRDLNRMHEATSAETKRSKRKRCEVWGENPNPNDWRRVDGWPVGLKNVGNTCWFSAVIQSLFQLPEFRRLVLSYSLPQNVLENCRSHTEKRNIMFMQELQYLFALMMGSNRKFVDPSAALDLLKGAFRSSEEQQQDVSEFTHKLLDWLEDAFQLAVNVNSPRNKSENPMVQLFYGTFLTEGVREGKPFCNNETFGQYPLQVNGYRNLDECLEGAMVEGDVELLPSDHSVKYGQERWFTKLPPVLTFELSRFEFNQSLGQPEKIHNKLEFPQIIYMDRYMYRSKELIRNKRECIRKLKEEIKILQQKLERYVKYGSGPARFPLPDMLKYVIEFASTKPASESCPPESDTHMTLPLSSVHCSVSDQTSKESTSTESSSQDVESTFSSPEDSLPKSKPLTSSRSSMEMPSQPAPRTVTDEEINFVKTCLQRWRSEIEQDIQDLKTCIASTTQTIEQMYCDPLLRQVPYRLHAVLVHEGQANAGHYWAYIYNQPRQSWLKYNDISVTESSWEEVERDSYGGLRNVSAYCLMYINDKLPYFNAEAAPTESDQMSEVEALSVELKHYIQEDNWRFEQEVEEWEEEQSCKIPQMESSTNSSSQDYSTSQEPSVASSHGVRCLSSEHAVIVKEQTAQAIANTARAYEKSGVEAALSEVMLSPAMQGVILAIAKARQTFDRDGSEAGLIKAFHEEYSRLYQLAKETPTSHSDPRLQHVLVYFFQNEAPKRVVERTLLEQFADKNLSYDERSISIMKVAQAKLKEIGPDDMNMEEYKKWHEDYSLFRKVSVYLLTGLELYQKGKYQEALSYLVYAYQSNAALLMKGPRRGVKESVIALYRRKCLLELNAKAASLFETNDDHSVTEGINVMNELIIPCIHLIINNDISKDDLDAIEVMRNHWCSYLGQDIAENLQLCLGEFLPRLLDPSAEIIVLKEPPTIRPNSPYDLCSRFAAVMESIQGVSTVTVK
Method in brief: as §1

Measured: log2 ratio of Biotin-Ahx-Ub-VS probe labelling

USP24, sequence (Q9UPU5 whole entry): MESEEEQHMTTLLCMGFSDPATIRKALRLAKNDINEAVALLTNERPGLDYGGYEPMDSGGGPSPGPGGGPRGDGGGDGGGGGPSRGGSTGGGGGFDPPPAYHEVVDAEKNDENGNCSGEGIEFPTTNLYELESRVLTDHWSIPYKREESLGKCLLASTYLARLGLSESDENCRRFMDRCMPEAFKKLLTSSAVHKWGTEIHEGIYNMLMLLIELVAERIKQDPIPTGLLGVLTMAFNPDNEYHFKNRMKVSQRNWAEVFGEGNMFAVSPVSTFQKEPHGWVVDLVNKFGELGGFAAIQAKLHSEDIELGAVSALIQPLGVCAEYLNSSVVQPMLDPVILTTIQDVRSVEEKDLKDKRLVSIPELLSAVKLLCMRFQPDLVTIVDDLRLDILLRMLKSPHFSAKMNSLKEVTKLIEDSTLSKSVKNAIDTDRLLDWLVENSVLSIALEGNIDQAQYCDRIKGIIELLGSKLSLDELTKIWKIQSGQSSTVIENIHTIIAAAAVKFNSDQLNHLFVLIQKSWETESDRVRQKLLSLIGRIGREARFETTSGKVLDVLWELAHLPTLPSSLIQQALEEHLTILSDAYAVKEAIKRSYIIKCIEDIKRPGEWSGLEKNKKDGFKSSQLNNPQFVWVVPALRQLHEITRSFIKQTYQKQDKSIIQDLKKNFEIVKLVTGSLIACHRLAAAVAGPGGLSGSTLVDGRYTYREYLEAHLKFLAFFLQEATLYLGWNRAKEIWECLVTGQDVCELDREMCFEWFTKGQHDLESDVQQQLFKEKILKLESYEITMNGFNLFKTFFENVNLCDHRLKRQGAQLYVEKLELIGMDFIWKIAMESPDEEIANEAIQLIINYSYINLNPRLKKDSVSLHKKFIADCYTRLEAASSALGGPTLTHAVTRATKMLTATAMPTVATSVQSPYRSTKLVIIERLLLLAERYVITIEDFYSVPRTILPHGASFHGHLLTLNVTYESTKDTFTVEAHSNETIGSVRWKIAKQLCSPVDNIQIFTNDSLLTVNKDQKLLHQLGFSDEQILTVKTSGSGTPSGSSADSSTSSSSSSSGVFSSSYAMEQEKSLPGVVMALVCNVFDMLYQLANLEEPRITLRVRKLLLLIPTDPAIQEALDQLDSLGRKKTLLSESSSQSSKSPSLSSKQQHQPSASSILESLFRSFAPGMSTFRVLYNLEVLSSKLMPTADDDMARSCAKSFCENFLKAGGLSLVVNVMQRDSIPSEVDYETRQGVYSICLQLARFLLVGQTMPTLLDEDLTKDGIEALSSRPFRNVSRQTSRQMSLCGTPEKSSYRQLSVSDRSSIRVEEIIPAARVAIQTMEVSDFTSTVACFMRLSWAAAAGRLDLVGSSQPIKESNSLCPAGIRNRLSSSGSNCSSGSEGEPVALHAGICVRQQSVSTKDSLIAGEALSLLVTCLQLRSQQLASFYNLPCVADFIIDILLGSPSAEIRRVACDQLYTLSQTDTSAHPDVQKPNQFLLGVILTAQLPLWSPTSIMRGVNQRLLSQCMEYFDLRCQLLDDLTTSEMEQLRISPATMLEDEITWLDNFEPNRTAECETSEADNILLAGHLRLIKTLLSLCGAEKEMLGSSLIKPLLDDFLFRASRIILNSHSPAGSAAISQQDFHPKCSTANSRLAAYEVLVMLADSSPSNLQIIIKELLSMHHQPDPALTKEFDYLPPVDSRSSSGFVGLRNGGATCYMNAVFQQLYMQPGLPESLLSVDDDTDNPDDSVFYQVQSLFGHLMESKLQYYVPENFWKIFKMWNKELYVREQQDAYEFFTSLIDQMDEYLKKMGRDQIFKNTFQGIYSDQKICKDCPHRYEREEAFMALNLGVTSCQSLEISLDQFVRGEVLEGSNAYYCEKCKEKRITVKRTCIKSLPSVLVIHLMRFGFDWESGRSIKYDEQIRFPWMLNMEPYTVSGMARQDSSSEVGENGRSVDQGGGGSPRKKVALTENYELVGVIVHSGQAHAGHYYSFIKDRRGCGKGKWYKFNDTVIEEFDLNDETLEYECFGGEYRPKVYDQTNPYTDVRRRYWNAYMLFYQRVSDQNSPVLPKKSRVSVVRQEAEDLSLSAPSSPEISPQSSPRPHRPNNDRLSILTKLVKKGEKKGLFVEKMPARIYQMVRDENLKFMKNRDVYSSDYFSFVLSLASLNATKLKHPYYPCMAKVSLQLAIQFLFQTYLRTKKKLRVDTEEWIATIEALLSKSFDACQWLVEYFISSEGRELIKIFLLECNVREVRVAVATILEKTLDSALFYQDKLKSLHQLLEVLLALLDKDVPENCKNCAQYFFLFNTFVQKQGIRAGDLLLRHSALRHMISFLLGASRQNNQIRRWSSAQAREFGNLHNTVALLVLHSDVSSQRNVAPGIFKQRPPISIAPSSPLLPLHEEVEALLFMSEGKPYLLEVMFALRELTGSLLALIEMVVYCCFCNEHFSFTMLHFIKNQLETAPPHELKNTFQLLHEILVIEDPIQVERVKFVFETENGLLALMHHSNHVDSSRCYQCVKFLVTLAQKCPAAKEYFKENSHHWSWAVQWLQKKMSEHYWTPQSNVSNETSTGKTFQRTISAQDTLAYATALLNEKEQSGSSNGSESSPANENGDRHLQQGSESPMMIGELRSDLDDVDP

O=C(CCl)N1CCCCCC1c1ncon1 (centres undefined)
inactive: USP19 -0.0696 | USP24 -0.257 | USP25 -0.435 | USP28 -0.35
